PubChem BioAssay AID1508601 (ICCB-Longwood Screening Facility, Harvard Medical School, 2020)
Hit rate of the full screen: of about 5,700 compounds, about 85 (1%) were called active. Rule as the data show it: active = p53-positive nuclei above about 36% (passing the limit was not always enough); inactive = the rest. The full list was thinned out, with actives kept by preference.

Key:
[1] = p53 stabilisation in HPV-positive human cells, imaging, p53-positive nuclei imaging, 24 h, 48 h (AID 1508601); details: 24/48 h
[2] = molecular target: Cellular tumor antigen p53 (Homo sapiens) (UniProt P04637); experiment: as above; details: 24/48 h, stronger effect = higher value
[3] = measured here: cell number at 24 h, Library stock concentration: 3.33 mM
[4] = measured here: cell number at 48 h, Library stock concentration: 3.33 mM
[5] = Library stock concentration: 3.33 mM
[6] = measured here: p53 positive nuclei at 24 h, Library stock concentration: 3.33 mM
[7] = measured here: cell number at 24 h, Library stock concentration: 46 uM
[8] = measured here: cell number at 24 h, Library stock concentration: 278 uM
[9] = measured here: cell number at 24 h, Library stock concentration: 1.67 mM
[10] = measured here: cell number at 24 h, Library stock concentration: 10 mM
[11] = measured here: cell number at 48 h, Library stock concentration: 46 uM
[12] = measured here: cell number at 48 h, Library stock concentration: 278 uM
[13] = measured here: cell number at 48 h, Library stock concentration: 1.67 mM
[14] = measured here: cell number at 48 h, Library stock concentration: 10 mM
[15] = Library stock concentration: 46 uM
[16] = Library stock concentration: 278 uM
[17] = Library stock concentration: 1.67 mM
[18] = Library stock concentration: 10 mM
[19] = measured here: p53 positive nuclei at 24 h, Library stock concentration: 46 uM
[20] = measured here: p53 positive nuclei at 24 h, Library stock concentration: 278 uM
[21] = measured here: p53 positive nuclei at 24 h, Library stock concentration: 1.67 mM
[22] = measured here: p53 positive nuclei at 24 h, Library stock concentration: 10 mM

Sequence of Cellular tumor antigen p53 (Homo sapiens) (P04637 whole entry, looked up): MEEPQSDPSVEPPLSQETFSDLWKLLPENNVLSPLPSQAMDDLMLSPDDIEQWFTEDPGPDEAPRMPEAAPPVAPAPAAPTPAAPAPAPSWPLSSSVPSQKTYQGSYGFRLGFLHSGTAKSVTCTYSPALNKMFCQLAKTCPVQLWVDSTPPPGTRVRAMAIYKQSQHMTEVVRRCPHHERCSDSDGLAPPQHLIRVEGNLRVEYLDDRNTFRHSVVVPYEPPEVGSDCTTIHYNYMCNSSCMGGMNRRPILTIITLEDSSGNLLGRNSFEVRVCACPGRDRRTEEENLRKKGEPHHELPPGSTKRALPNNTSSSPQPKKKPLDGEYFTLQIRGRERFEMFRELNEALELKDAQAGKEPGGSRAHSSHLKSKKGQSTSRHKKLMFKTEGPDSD

## CC1C[C@H]2[C@@H]3CCC4=CC(=O)C=C[C@]4(C)[C@@H]3C(=O)C[C@]2(C)[C@]1(O)C(=O)CO (some centres undefined)
[1]; [3]
  nuclei count, normalised: 104%
[1]; [4]
  nuclei count, normalised: 88.5%
[2]; [5]
  p53-positive nuclei, normalised: 1.05% (inactive)
[2]; [6]
  p53-positive nuclei, normalised: 1.05%

## CN(CCC(Oc1ccc(-c2ccccc2)cc1)c1ccc(F)cc1)CC(=O)O (centres undefined)
[1]; [7]
  nuclei count, normalised: 112%
[1]; [8]
  nuclei count, normalised: 111%
[1]; [9]
  nuclei count, normalised: 107%
[1]; [10]
  nuclei count, normalised: 115%
[1]; [11]
  nuclei count, normalised: 109%
[1]; [12]
  nuclei count, normalised: 113%
[1]; [13]
  nuclei count, normalised: 104%
[1]; [14]
  nuclei count, normalised: 110%
[2]; [15]
  p53-positive nuclei, normalised: -0.199% (inactive)
[2]; [16]
  p53-positive nuclei, normalised: -0.17% (inactive)
[2]; [17]
  p53-positive nuclei, normalised: 0.114% (inactive)
[2]; [18]
  p53-positive nuclei, normalised: -0.129% (inactive)
[2]; [19]
  p53-positive nuclei, normalised: -0.152%
[2]; [20]
  p53-positive nuclei, normalised: -0.0916%
[2]; [21]
  p53-positive nuclei, normalised: -0.153%
[2]; [22]
  p53-positive nuclei, normalised: -0.0944%

## O=C1CC(c2ccc([N+](=O)[O-])cc2)=NN1c1ccccc1
[1]; [7]
  nuclei count, normalised: 114%
[1]; [8]
  nuclei count, normalised: 115%
[1]; [9]
  nuclei count, normalised: 116%
[1]; [10]
  nuclei count, normalised: 117%
[1]; [11]
  nuclei count, normalised: 107%
[1]; [12]
  nuclei count, normalised: 109%
[1]; [13]
  nuclei count, normalised: 110%
[1]; [14]
  nuclei count, normalised: 106%
[2]; [15]
  p53-positive nuclei, normalised: -0.127% (inactive)
[2]; [16]
  p53-positive nuclei, normalised: 0.0933% (inactive)
[2]; [17]
  p53-positive nuclei, normalised: -0.137% (inactive)
[2]; [18]
  p53-positive nuclei, normalised: -0.204% (inactive)
[2]; [19]
  p53-positive nuclei, normalised: -0.0266%
[2]; [20]
  p53-positive nuclei, normalised: 0.0349%
[2]; [21]
  p53-positive nuclei, normalised: 0.0231%
[2]; [22]
  p53-positive nuclei, normalised: 0.0862%

## CC(O)[C@H]1C(=O)N2C(C(=O)OCOC(=O)C(C)(C)C)=C(SC3CN(C4=NCCS4)C3)C(C)[C@@H]12 (some centres undefined)
[1]; [3]
  nuclei count, normalised: 106%
[1]; [4]
  nuclei count, normalised: 101%
[2]; [5]
  p53-positive nuclei, normalised: -0.0394% (inactive)
[2]; [6]
  p53-positive nuclei, normalised: -0.252%

## CC1(C)SC2C(NC(=O)C(NC(=O)N3CCNC3=O)c3ccccc3)C(=O)N2C1C(=O)O (centres undefined)
[1]; [3]
  nuclei count, normalised: 118%
[1]; [4]
  nuclei count, normalised: 111%
[2]; [5]
  p53-positive nuclei, normalised: -0.143% (inactive)
[2]; [6]
  p53-positive nuclei, normalised: -0.242%
